Source: PubChem
Rows were chosen to be rich in hits. Some 19% of all compounds tested hit in one or more screens of this group.
IL1B secr inh: inflammasome signaling inhibition, IL-1 beta readout; THP-1 LPS/ATP IL-1B secretion, AlphaLISA, 16 h; stronger effect = lower value; activity change, % at 57.5 µM; 4.7% of 360,000 active; in the data active = activity change below about -50%; inconclusive = mostly about -30% to -49%; also: % is scaled to controls: 0 for no effect and ±100 for the full control effect
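THP-1 cells pretreated 1 hr with compounds (up to 57.5 uM final), then stimulated with LPS (250 ng/mL final) plus ATP (1.25 mM final); secreted IL-1B measured by AlphaLISA after 16 hr, decreased signal indicating inhibition.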
BCR signal inh: inhibitors of chronic active B-cell receptor signaling; 0.05% of 340,000 active; ABC-DLBCL IkBa-CBG/CBR reporter, luminescence ratio, 4 h; AID 493014; Potency, µM (highest dose often 46.1 µM), for inactives: at the highest dose activity change, negative = inhibition, most hits filed as inhibitors; active = well fitted inhibition curve with a large enough effect in the signal ratio, with a control signal flat, not every such curve was filed as active; inconclusive = small, poorly fitted or top-dose-only effect, or effect the other way, or a change in a side signal; the % refers to the signal ratio;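 also: potency is read from the fitted curve at half-maximal effect; plate controls were basal doxycycline-induced cells for no effect and cells given 10 µM MG132 for full effect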
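Doxycycline induced both beetle luciferases in TMD8 lymphoma cells; IKK-driven degradation limits the IkappaBalpha-fused green signal, while red luminescence normalises for cell number and nonspecific effects. Compounds tested up to 46 uM, 4 hrs.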
TDP1 cell noCPT: qHTS for Inhibitors of human tyrosyl-DNA phosphodiesterase 1 (TDP1): qHTS in cells in absence of CPT; DT40 Tdp1-/- hTDP1 cells, no CPT, ATP luminescence, 48 h; Potency, µM (doses to about 46.2 µM), without a hit: top-dose activity change, negative = growth inhibition, actives largely listed as inhibitors; 15% of 420,000 active; AID 686978, 2013; also: potency is read from the fitted curve at half-maximal effect; % is scaled to controls: 0 for no effect and ±100 for the full control effect; nearly all actives have a fitted effect of over 55% in size
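Seeded 400 DT40-hTDP1 cells/well (vehicle DMSO, no 20 nM CPT); pinned compounds; ≥48 hr at 37 °C; CellTiter-Glo luminescence as viability measure.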
TDP1 cell CPT: DT40-hTDP1 cell growth loss with CPT. chicken DT40 Tdp1-/-;hTDP1 cells + 20 nM CPT, ATP luminescence, 48 h. Potency, µM (highest dose often 46.2 µM), without a hit: top-dose activity change, negative = growth inhibition, most hits filed as inhibitors. 12% of 420,000 active; also: potency is read from the fitted curve at half-maximal effect; % is scaled to controls: 0 for no effect and ±100 for the full control effect; nearly all actives have a fitted effect of over 55% in size
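Chicken DT40 Tdp1-/- cells stably complemented with human TDP1 were seeded at 400 cells/well in medium containing 20 nM camptothecin, exposed to pin-transferred compounds, and grown at 37 °C for at least 48 hr. Viability was read as ATP luminescence.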
MCF10A rereplic: DNA re-replication induction in MCF 10a cells; Potency, µM (titrated, usually from 46.1 µM), inactives show at the highest dose activity, positive = re-replication, actives largely listed as activators; 2.9% of 350,000 active; MCF 10A DNA re-replication, Hoechst nuclear intensity, 48 h; also: potency is read from the fitted curve at half-maximal effect; % of control where 0% means no effect; nearly all actives have a fitted effect of over 50% in size
SW480 rereplic: DNA re-replication induction in SW480 cells | Potency, µM (top dose mostly 46.1 µM), for inactives: top-dose re-replication activation, hits mostly activators | 1.8% of 340,000 active | SW480 DNA re-replication, Hoechst DNA content imaging, 48 h | AID 624297; also: potency is read from the fitted curve at half-maximal effect; % of control where 0% means no effect; nearly all actives have a fitted effect of over 55% in size
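Treated cells incubate 48 hr (37 C, 5% CO2), are stained 40 min with Hoechst, and nuclear fluorescence is enumerated; a rise in nuclei with high DNA signal marks re-replication.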
* hit, by the source's call; i = inactive; ? = inconclusive; nt = not tested or not shown; [ ] = dose if it differs, or a comment. Unless noted, calls follow the shape of the dose curve; as a rule, active = well fitted curve in the direction sought with a large enough effect; inconclusive = small, poorly fitted or top-dose-only effect, or another doubt; inactive = no such curve, though single readings can be large; an effect the other way counts as inactive or inconclusive.

SMILES	IL1B secr inh	BCR signal inh	TDP1 cell noCPT	TDP1 cell CPT	MCF10A rereplic	SW480 rereplic
O=C(Nc1cccnc1)Nc1cc(Cl)cc(Cl)c1	-100.9*	0.2%	23.1µM*	10.3µM*	?	-2.4%
CCn1c(N2CCN(S(=O)(=O)c3ccccc3)CC2)nc2ccccc21	-9.1	-0.7%	18.4µM*	?	-2.9%	0.9%
CSc1nc2ccccc2cc1/C=C(\C#N)c1ccccc1	0.0	?	?	?	13µM*	?
COc1cc2c(C(=O)N3CCN(c4ccccc4)CC3)c(C)oc2cc1Br	-26.9	1.7%	18.4µM*	?	?	?
Cc1ccc(-c2[nH]c3cc(C(N)=O)ccc3c(=O)c2O)cc1	59.4	?	18.4µM*	?	-6.5%	-3.3%
CC1CCCCC1NS(=O)(=O)c1ccc(S(=O)(=O)NCc2ccncc2)cc1 (stereo not drawn)	-22.3	11.6%	7.31µM*	6.51µM*	21.3%	0.5%
CCOc1cc(S(=O)(=O)Nc2cc(C)cc(C)c2)ccc1Cl	-58.8*	?	16.4µM*	16.4µM*	?	23.4%
COC(=O)Cc1c(C)[nH]n(-c2cc(Cl)cc(Cl)c2)c1=O	-65.3*	25.4%	2.1%	2.8%	?	2.1%
Cc1cc(N2CCN(C(=O)/C=C/C(=O)O)CC2)c2ccccc2n1	10.3	0.6%	-2.1%	0.5%	-6.8%	?
CCc1c(C)nc2ncnn2c1N1CCC(C(=O)Nc2ccc(C)cc2)CC1	-7.7	-2.5%	14.6µM*	20.6µM*	-3.9%	5.0%
CCOc1ccc(N(C)c2ccc(/C=C3/SC(=S)NC3=O)cc2)cc1	20.8	12.5%	16.4µM*	?	4.11µM*	?
COc1cccc(C(=O)OCC(=O)NCC2CCCO2)c1 (stereo not drawn)	9.2	0.6%	-10.7%	-10.9%	-1.9%	-1.4%
CN(Cc1ccccc1)C(=O)[C@@H]1CCCN1C(=O)OC(C)(C)C	-0.8	nt	-12.8%	-4.0%	nt	nt
Cc1oc2c(cc(NS(=O)(=O)c3ccc(C(C)C)cc3)c3ccccc32)c1C(=O)OCc1ccccc1	nt	nt	?	20.6µM*	nt	nt
CCC(C)(C)c1ccc(OC(=O)c2cccnc2Cl)cc1	0.5	-18.7%	?	?	-5.3%	1.0%
O=C(c1cc(-c2ccc(F)cc2)on1)N1CCCC1	17.2	?	-21.7%	-2.5%	-5.8%	-5.9%
COc1cccc(NC(=O)c2cnc(NS(=O)(=O)c3ccccc3)nc2)c1	41.5	nt	?	?	nt	nt
CCc1cccc(C)c1NC(=S)NCc1cccn1C	-3.5	0.7%	?	20.6µM*	-5.1%	-7.4%
CCOc1ccc2[nH]c3c(NCCC(C)C)ncnc3c2c1	-68.2*	7.5%	18.4µM*	25.9µM*	11.6µM*	?
N#Cc1ccc(NC(=O)COC(=O)CCc2nc3ccccc3c(=O)[nH]2)cc1	-0.1	-9.7%	-13.1%	-0.9%	-7.5%	-5.8%
COc1ccc(O)c(C(=O)CC(=O)c2ccccc2C)c1	28.7	?	5.8µM*	7.31µM*	?	20.6µM*
CC1(C(=O)Nc2cccc(Oc3ccccc3)c2)CCN1Cc1cccc2c1OCO2 (stereo not drawn)	-11.3	nt	?	?	nt	nt
COc1ccc(NC(=O)COc2ccccc2C(N)=O)cc1S(=O)(=O)N1CCCCC1	28.2	nt	?	-9.6%	nt	nt
CCOc1ccc(CC(=O)Nc2c3c(nn2C(C)(C)C)CS(=O)(=O)C3)cc1	i	-0.9%	0.6%	2.8%	2.5%	-24.9%
COc1ccc(Nc2nnc(-c3ccc(C)c(S(N)(=O)=O)c3)c3ccccc23)cc1	nt	nt	18.4µM*	18.4µM*	nt	nt
SMILES	IL1B secr inh	BCR signal inh	TDP1 cell noCPT	TDP1 cell CPT	MCF10A rereplic	SW480 rereplic
CCOC(=O)/C(=N\Nc1ccccc1)S(=O)(=O)c1ccccc1	-10.4	6.5%	?	-17.6%	19.7%	2.4%
O=C(c1ccco1)N1CCN(c2ccc(F)cc2)CC1	3.7	4.2%	-26.0%	?	-6.4%	-6.5%
CCN(CC)C(=O)CSc1ncnc2sccc12	14.3	0.8%	1.8%	-1.1%	-7.6%	-7.6%
Cc1ccc(C(=O)NCC(=O)OCCCOC(=O)CNC(=O)c2ccc(C)c(C)c2)cc1C	17.5	-2.2%	-12.6%	-15.6%	-1.5%	-2.2%
CCCOc1ccc(C(=O)N/N=C/c2c[nH]c3ccc(Br)cc23)cc1	-19.9	1.8%	?	-23.9%	?	?
Cc1cccc(N(CC(=O)Nc2cccnc2)S(C)(=O)=O)c1	0.6	-4.1%	-0.4%	-1.6%	6.4%	-0.3%
Fc1cccc(CCN2CCNC[C@@H]2Cc2ccccc2)c1	-14.6	nt	?	?	-5.6%	-0.3%
CCN(C[C@H]1N[C@@](Cc2ccccc2)(C(=O)OC)[C@H]2C(=O)N(C)C(=O)[C@@H]12)S(=O)(=O)c1ccc(OC)cc1	-18.3	-1.4%	14.6µM*	14.6µM*	5.1%	?
Cc1ccc(-c2noc(C3CC(=O)N(c4ccc5c(c4)OCCO5)C3)n2)cc1 (stereo not drawn)	nt	nt	-5.4%	-9.4%	nt	nt
Cc1cccc(C)c1Nc1c(-c2ccc(N3CCOCC3)cc2)nc2ncccn12	?	-16.7%	20.6µM*	20.6µM*	1.9%	-0.7%
Nc1cc(S(=O)(=O)N2CCOCC2)ccc1N1CCCCC1	-8.5	?	?	23.1µM*	-0.1%	1.8%
Cc1cc(Cl)ccc1C(O)c1ncc(-c2ccc(C(F)(F)F)cc2)[nH]1 (stereo not drawn)	0.0	nt	?	?	nt	nt
CC[C@]12c3[nH]c4cc(-c5ccco5)ccc4c3CCN1C(=O)[C@@H](CC(=O)NC(C)(C)C)C[C@@H]2C(=O)N1CCN(C(=O)C2CC2)CC1	-11.1	-1.1%	20.6µM*	14.6µM*	-3.1%	?
COc1cccc(N2CC(NS(=O)(=O)c3ccc4ccccc4c3)CC2=O)c1 (stereo not drawn)	-25.7	?	29.1µM*	-15.0%	-27.5%	43.4%
Cc1ccc(CN2C(=O)S/C(=C\c3ccccc3OCC(=O)O)C2=O)cc1	27.1	?	11.2%	6.8%	2.6%	-15.0%
COc1cc2ccccc2cc1C(=O)N/N=C/c1cccs1	32.6	nt	1.84µM*	2.31µM*	nt	nt
COC(=O)c1c(-c2ccc(Cl)cc2)noc1N1CCN(c2cccc(C)c2C)CC1	nt	nt	?	16.4µM*	nt	nt
